A word on the inhibition: it is the change of the read-out against control, counted positive when it falls.

In PubChem BioAssay AID624304 (Sanford-Burnham Center for Chemical Genomics, 2012) one finds inhibition data, which are given here for 61 molecules.

Structures are written as SMILES. The whole screen tested about 360,000 compounds, of which about 1,800 (0.5%) were called active.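 Rule for the calls: active = interference check ratio from 0.5 to 1.5 plus GFP to RFP signal ratio inhibition reaching or exceeding a fixed threshold (cut at about 30% in these data, passing the limit was not always enough); inactive = the rest.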 Shown is part of a subset that was picked to be rich in actives.

This experiment in a line: suppressors of acrylamide-induced Pgst-4::GFP reporter in worms, primary screen, SKN-1 inhibitor project, whole organism, uHTS, GFP/RFP fluorescence ratio, strain VP596 (AID 624304). Conditions: C. elegans VP596 Pgst-4::GFP/RFP ratio, 24 h, at 21.8 µM, active compounds read high.
Turning to `CC1CN(c2cc(=O)n(-c3cccc(Br)c3)c(=O)[nH]2)CC(C)O1` (stereo unspecified), the inhibition was 5.49% (inactive).

With `C#Cc1ccc(NC(=O)C2(C)CCN2C(=O)Cc2ccc(-c3ccccc3)cc2)cc1` (stereo unspecified), the inhibition is 8.15% (inactive). The same measure for `COCCn1c(=NC(=O)c2ccccc2[N+](=O)[O-])sc2cc(S(C)(=O)=O)ccc21`: 0.193% (inactive); for `CC1CN(c2nc(Nc3ccccc3)nc(N)c2[N+](=O)[O-])CC(C)O1` (stereo unspecified): 38% (active). As to `COc1ccc(S(=O)(=O)NCc2cccnc2)cc1NC(=O)c1ccc(C)cc1`, the inhibition is 22.1% (inactive).

In the case of `COc1ccc(NC(=O)C(CC(C)C)NC(=O)C2CCC(C)CC2)cc1` (stereo unspecified), the inhibition was -11.6% (inactive). As to `CCS(=O)(=O)c1ccc2oc(SCC(=O)N3c4ccccc4CC3C)nc2c1` (stereo unspecified), the inhibition was -0.339% (inactive). The same measure for `CN(C(=O)c1ccccc1)c1nccnc1C#N`: -2.1% (inactive); for `Cc1[nH]c(C)c(S(=O)(=O)N2CCN(c3cccc(C(F)(F)F)c3)CC2)c1C(=O)N1CCCC1`: 16.8% (inactive). In the case of `COc1cc2c(C(=O)N3CCN(C)CC3)c(CSc3ccccc3)n(C)c2cc1Br`, the inhibition was -4.81% (inactive). Regarding `Cc1nc2ccccn2c1C(=O)NN=C1CCN(C)CC1`, the inhibition is 8.18% (inactive). For `c1csc(-c2nc(-c3ccncc3)no2)c1`, the inhibition was 47.4% (active). In the case of `COc1cccc(-c2cc3nc(NCc4ccccc4OC)n(C)c(=O)c3s2)c1` it was -2.32% (inactive). In the case of `CCc1ccc(-c2nc(SCC(=O)NC3CCCC3)n[nH]2)cc1` it was 3.3% (inactive). In the case of `CCCOc1ccc(-c2c(C(=O)N/N=C/c3ccco3)nnn2-c2nonc2N)cc1` it was 3.6% (inactive).

For the molecule `COc1ccccc1N(CCOc1ccccc1)S(=O)(=O)c1ccccc1`, the inhibition was 3.24% (inactive).

In the case of `CC(=O)N1CCN(C(=O)C2(NC(=O)Nc3ccc(C)cc3)CCCCC2)CC1`, the inhibition was -13.7% (inactive). In the case of `COc1ccc(OC)c(/C(C)=N\NC(=O)c2cc3cc(Cl)ccc3n2C)c1` it was 1.75% (inactive); in that of `CCNc1nc(NC(C)C)nc(N2CC(=O)N(CC(=O)OCC)C2=N)n1`, 3.01% (inactive).

As for `COCCN(C(=O)COC(=O)Cc1cccc(OC)c1)c1c(N)n(Cc2ccccc2)c(=O)[nH]c1=O`, the inhibition was 5.12% (inactive). For the molecule `Cc1cccc(N2CCN(c3ccc(C(N)=O)cc3[N+](=O)[O-])CC2)c1C`, the inhibition was 6.19% (inactive). The same measure for `C#CCN(C[C@H]1[C@H](OC(=O)NC2CCCC2)[C@H](OC(=O)NC2CCCC2)C[C@H]2C(=O)N(c3ccccc3)C(=O)[C@@H]12)S(=O)(=O)c1ccc(C)cc1`: 11.9% (inactive); for `COc1ccc(-c2cc(C(=O)n3cnc4ccccc43)c3ccccc3n2)cc1`: 38.1% (active). Take `CNS(=O)(=O)c1ccc2c(c1)[nH]c(=S)n2C`: the inhibition is 45.2% (active).

With `NC1=CC(=O)C(=O)c2cccnc21`, the inhibition was 18.3% (inactive). With `Clc1ccc(C[n+]2cc(-c3ccc(Cl)cc3)n3c2CCC3)cc1`, the inhibition is 0.364% (inactive). In the case of `Fc1ccc(COc2ccc(-c3nnco3)cc2)cc1` it was 77.7% (active); in that of `CC1CCN(c2ccc([N+](=O)[O-])c(SCCO)c2)CC1`, 13.8% (inactive); in that of `Cc1cc(C(C)(C)C)oc1C(=O)N(CC(=O)NC1CCCC1)Cc1ccc(Cl)cc1`, 6.57% (inactive).

As for `CC1(C)Cc2ccccc2-c2nnc(-c3cccc(O)c3)n21`, the inhibition is 27.7% (inactive). As to `CCCCC(CC)C(=O)Nc1ccc(Cl)cn1` (stereo unspecified), the inhibition was -11.4% (inactive). Regarding `COc1ccc(/C=C/C2=CC(C)(C)NC(=S)N2)c(OC)c1`, the inhibition was -2.28% (inactive).

For the molecule `Cn1nnc2cc(C(=O)NCCC3=CCCCC3)ccc21`, the inhibition was 35.4% (active).

Consider `CCCCS(=O)c1snnc1C` (stereo unspecified), for which the inhibition was 0.19% (inactive).

For the molecule `Cn1c(-c2ccco2)nc2cc3ccccc3cc21`, the inhibition was 41.7% (active).

Take `Cn1c(SCC(=O)Nc2ccc(Br)cc2F)nnc1-c1ccco1`: the inhibition is 6.52% (inactive). As for `Cc1cc(Br)cn2c(Cc3ccccc3C(F)(F)F)c(-c3ccc(Cl)cc3)nc12`, the inhibition is 12.9% (inactive).

For `Oc1ccc(-c2nncn2-c2ccccc2)cc1`, the inhibition is 3.4% (inactive). The same measure for `CCCCn1c(=S)[nH]c2cc(S(=O)(=O)N3CCCCC3)ccc21`: 15.1% (inactive). For the molecule `C=C(C)c1cccc(C(C)(C)NC(=O)NC2CCCC2)c1`, the inhibition is -1.51% (inactive). In the case of `O=C(Nc1ccc(-c2nnc(-c3ccccc3)o2)cc1)c1ccc(Br)o1` it was 34.6% (active); in that of `CCOC(=O)c1cccc(NC(=O)CN2C(=O)C3CC=CCC3C2=O)c1` (stereo unspecified), 6.29% (inactive); in that of `CC1Cc2ccccc2N1S(=O)(=O)c1cccc(C(=O)OCC(=O)N2CCOCC2)c1` (stereo unspecified), 17.4% (inactive). In the case of `CN1CCN(C(CNS(=O)(=O)c2cccs2)c2cccnc2)CC1` (stereo unspecified) it was -8.82% (inactive). Consider `Fc1ccc(-c2ccc(CNCc3ccccn3)o2)cc1Cl`, for which the inhibition is -1.67% (inactive). In the case of `FC(F)(F)c1ccc2nnc(-c3c(Cl)cccc3Cl)n2c1` it was 13.4% (inactive); in that of `O=C(CSc1cccc[n+]1[O-])c1ccc(-c2ccccc2)cc1`, -20.6% (inactive); in that of `C=CC[C@@H](CC(=O)NCCO)C(=O)N[C@H](C)COC(=O)[C@@H](CC=C)CC(=O)OC(C)(C)C`, 4% (inactive).

Turning to `CC(C)c1nnc(NC(=O)C2CC(=O)N(CCc3ccc(F)cc3)C2)s1` (stereo unspecified), the inhibition was -6.45% (inactive). The same measure for `CCN(CC)S(=O)(=O)c1ccc(N(C)Cc2ccc(C(F)(F)F)cc2)nc1`: 3.82% (inactive); for `O=C(CCn1c(=S)[nH]c2ccccc2c1=O)NCCCN1CCCC1=O`: 36.5% (active).

For `O=C(CSc1ccccc1)Nc1cccc(S(=O)(=O)N2CCCCC2)c1`, the inhibition was 12.9% (inactive). In the case of `CNC(=O)/C(C#N)=C/c1c(F)cccc1Cl` it was 14.6% (inactive); in that of `O=C(CC(O)(C(F)(F)F)C(F)(F)F)Nc1ccc(Cl)c(Cl)c1`, 50.1% (active); in that of `Cc1cc(NC(=O)CSc2ncc(C(F)(F)F)cc2Cl)no1`, -6.53% (inactive). Turning to `Cc1nc2nc(CSc3nc4ccccc4s3)cc(=O)n2[nH]1`, the inhibition is 31.9% (active). In the case of `CN1CCN(S(=O)(=O)c2ccc(N3CCN(c4ccccc4O)CC3)c([N+](=O)[O-])c2)CC1` it was -7.8% (inactive); in that of `CC(O)c1nc2c(c(=O)n(C)c(=O)n2C)n1C` (stereo unspecified), 1.19% (inactive). In the case of `COCCNC(=O)c1ccc(-n2c(SCc3cccnc3)nc3ccccc3c2=O)cc1` it was 7.94% (inactive); in that of `COc1ccc2nc(NC(=O)c3ccc(Br)s3)sc2c1`, 38.2% (active); in that of `CCc1nc2c(OCc3ccc(C(=O)OC)cc3)cccn2c1N(C)C(=O)C(C)C`, 7.01% (inactive).
